# Compounds with a hit are over-represented: about 1.4% of the library has one in this group of screens.
# RN4220 kill: S. aureus RN4220 growth inhibition | OD600, 16 h | inhibition, % (test concentration not listed) | 0.33% of 330,000 active | AID 1259311; in the data active means inhibition above about 85%;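 further: plate controls were untreated cells for no effect and reference antibiotic for full effect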
# Mtb hypoxia rep: reduces hypoxia-regulated biosensor signal in M. tuberculosis | M. tuberculosis hypoxia-regulated fluorescent reporter, fluorescence | fluorescence inhibition, % (test concentration not listed) | 0.1% of 300,000 active | AID 1159583; in the data active means fluorescence inhibition mostly above about 23%, no sharp cut-off; inactive means mostly below about 17%
# PriA SSB inh: blocks PriA binding to SSB C-terminal tail | AlphaScreen SSBct-PriA binding, biotinylated peptide | inhibition, % at 33 µM | 0.6% of 430,000 active; in the data active means inhibition mostly above about 37%, no sharp cut-off; inactive means mostly below about 20%;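 further: plate controls were negative control peptide for no effect and reference peptide for full effect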
# CCHF vOTU inh-1: CCHFV vOTU protease inhibition; inhibition, % at 11.5 µM; Pep-AMC fluorescence; 0.55% of 370,000 active; further: 0% = vehicle wells with enzyme and 100% = no enzyme wells
# ugtP null kill: compounds lethal to S. aureus RN4220 ugtP deletion mutant; OD600 growth, 16 h; growth inhibition, % (test concentration not listed); 0.54% of 330,000 active; AID 1259309; in the data active means growth inhibition above about 68%;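 further: plate controls were untreated wells for no effect and antibiotic for full effect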
# CCHF vOTU inh-2: confirmation of CCHF virus vOTU protease inhibitors; 17% of 1,900 active; AID 686976; shares compounds with CCHF vOTU inh-1; inhibition, % at 11.5 µM; Recombinant CCHFV vOTU, Pep-AMC fluorescence
# The depositor's hits bear a star; i = inactive; x = not tested or not shown. Unless noted, no stated cut-off is given here; in the data, active means inhibition above about 30%; inactive means the rest.
SMILES,RN4220 kill,Mtb hypoxia rep,PriA SSB inh,CCHF vOTU inh-1,ugtP null kill,CCHF vOTU inh-2
Cc1ccc(-n2cccc2/C=C2/C(=N)N3C(=NC2=O)SN=C3S(C)(=O)=O)cc1Cl,16.6,6.8,-5.6,52.1*,29.7,8.4
COc1ccccc1C(=O)NC(=S)Nc1ccccc1N1CCCC1,x,x,x,40.5*,x,11.2
COC(=O)CSc1nnc(CNc2ccc(OC)cc2)n1C,4.1,3.5,5.6,38.7*,1.3,-22.0
COCC(=O)Nc1ccc2nc(C)n(-c3ccc(Cl)cc3)c(=O)c2c1,x,x,-5.0,x,x,x
NC(=O)C1CCN(c2c([N+](=O)[O-])cc(C(F)(F)F)cc2[N+](=O)[O-])CC1,2.8,2.9,-6.9,-2.0,3.1,x
COc1cc(CNC(=O)Nc2nc(C(N)Cc3ccc(C(F)(F)F)cc3)cs2)cc(OC)c1OC (centres undefined),x,x,x,30.6*,x,-19.4
Cc1oc2c(c1C(=O)N1CCC(C)CC1)C(=O)c1ccccc1C2=O,27.5,11.3,-3.2,31.7*,24.6,15.6
CCCCCCCCN1C(=O)[C@@H](CC(=O)NCC2CCCCC2)C[C@@]2(C(=O)OC)C1=C[C@H](COCc1ccccc1)O[C@@H]2C,x,x,x,31.1*,x,-0.1
Cc1nc2cc(C(=O)OCC(=O)NC34CC5CC(CC(C5)C3)C4)ccc2n1-c1ccccc1,-6.6,-3.4,30.4,-0.1,-13.3,x
COC(=O)Cn1c(=O)[nH]c2cccnc2c1=O,x,x,-5.0,x,x,x
O=C1OC2(CCCN(C(=O)CCc3ccc(Cl)c(F)c3)C2)c2ccccc21 (centres undefined),x,x,-1.0,x,x,x
CCOc1ccccc1/C=C1/SC(N2CCN(c3ccc([N+](=O)[O-])cc3)CC2)=NC1=O,x,x,-7.0,x,x,x
CCOC(=O)c1ccc(NC(=O)CC2CCCCN2S(=O)(=O)c2ccc(OC)cc2)cc1 (centres undefined),x,x,-2.0,x,x,x
CCOC(=O)C1=C(C)OC(=CC=Cc2ccccc2)C1=O,x,x,x,29.8*,x,-9.0
O=C(c1ccc2ncsc2c1)N1CCSC(c2ccco2)CC1 (centres undefined),x,x,-1.0,x,x,x
O=C1C(=C(I)I)c2ccccc2-c2ccccc21,x,x,81.1*,95.1*,x,55.1*
Cc1cc(F)ccc1S(=O)(=O)NCC(O)c1ccoc1 (centres undefined),x,x,-8.0,x,x,x
Cc1c(C=O)c(Cl)n(C)c(=O)c1C#N,11.4,-1.1,8.7,68.2*,7.6,109.6*
CC(C)C(=O)NCCc1ccc(N(C)C)cc1,x,x,-3.0,x,x,x
CN1CCc2cc3c(cc2C1C1OC(=O)c2c1ccc1c2OCO1)OCO3 (centres undefined),5.8,-2.7,x,x,-0.9,x
CCCn1nc(NS(=O)(=O)c2cccc3nonc23)c2cc3cc(C)ccc3nc21,23.1,4.9,1.9,14.0,-0.1,x
O=C(NCCn1nc(-n2cncn2)ccc1=O)c1ccc(S(=O)(=O)N2CCCC2)cc1,x,x,-19.0,x,x,x
O=C(CC=NOCc1ccc(Cl)cc1Cl)c1ccc(Cl)cc1,6.1,5.3,-14.0,x,-2.1,x
CCn1c(=O)c(C(=O)NCCN2CCCCC2)c(O)c2ccccc21,0.9,-3.1,-8.4,34.2*,2.9,-12.2
O=C(C[C@@H]1C/C=C/CCCC(=O)O[C@H](c2ccccc2)CNC1=O)N[C@H](CO)Cc1ccccc1,x,x,-0.1,30.8*,x,-25.2
SMILES,RN4220 kill,Mtb hypoxia rep,PriA SSB inh,CCHF vOTU inh-1,ugtP null kill,CCHF vOTU inh-2
COc1ccccc1/C=C/C=N/NC(=O)c1cnccn1,x,x,x,30.2*,x,-2.8
CCOC(=O)C1CCN(C(=O)c2c(C)oc3c2C(=O)c2ccccc2C3=O)CC1,20.2,5.1,9.2,61.2*,20.1,46.2*
CC(=O)O[C@@H]1C=C[C@@H](C#Cc2ccc(C(C)(C)C)cc2)O[C@@H]1COC(=O)Nc1ccccc1,x,x,x,33.6*,x,-7.7
CCCC(=O)Nc1cc(=O)n(C)c(=O)n1C,0.6,-1.0,-20.3,2.5,4.0,x
COc1ccccc1CCNC(=O)C(=O)Nc1ccccc1C#N,x,x,-3.0,x,x,x
COc1cc(C=Nn2c(-c3cc(-c4ccccc4)n[nH]3)n[nH]c2=S)ccc1OC(C)=O,x,x,x,30.2*,x,-12.0
CN1CCOc2ccc(NS(=O)(=O)Cc3ccccc3Cl)cc2C1=O,x,x,-5.0,x,x,x
CCCCCCCCN1C(=O)[C@@H](CC(=O)NCc2cccc(C(F)(F)F)c2)C[C@@]2(C(=O)OC)C1=C[C@H](COCc1ccccc1)O[C@@H]2C,x,x,x,32.1*,x,23.4
O=C1c2ccccc2[C@@H]2C[C@@H](O)[C@H](Nc3cccc4ccccc34)CCN12,5.6,7.9,9.3,54.3*,5.7,-20.6
CC1=C(C(=O)OC(C)C)[C@H](c2cn(-c3ccccc3)nc2-c2ccc(F)cc2)NC(=O)N1,x,x,1.0,x,x,x
CCO/C=C1/C(=O)N(C)C(=O)c2cc(OC)ccc21,-0.1,x,-14.8,78.3*,10.8,77.3*
CCC(C)(C)C1CCc2c(sc(NC(=O)c3ccccc3C(=O)O)c2C#N)C1 (centres undefined),-0.6,14.2,6.5,35.1*,28.4,23.5
CCCCOCCCNC(=O)C[C@H]1C[C@@]2(C(=O)OC)C(=C[C@H](C(C)(C)C)O[C@@H]2C)N(Cc2ccc(Cl)cc2Cl)C1=O,x,x,x,38.7*,x,7.2
CSc1ccc(/C=N/Nc2ccc(S(=O)(=O)Nc3ccccc3C(=O)O)cc2[N+](=O)[O-])cc1,x,x,i,x,x,x
CC(NC(=O)COC(=O)C1CCN(c2ccc(C(F)(F)F)cn2)CC1)c1ccccc1 (centres undefined),x,x,x,18.0,x,x
O=C(N[C@H]1CCN(c2ccc(-c3ccccc3F)nn2)C1)c1ccco1,x,x,-26.0,x,x,x
CCOC(=O)c1cc2c(ccn2C)n1Cc1ccccc1C,0.2,17.8,31.6,30.9*,29.0,42.8*
COc1ccc(N2C(=O)C(Cl)=C(Nc3ccccc3OC)C2=O)cc1,5.1,5.3,29.4,36.3*,6.3,-5.3
CC(=O)Nc1ccc(NC2=C/C(=N/S(=O)(=O)c3cccs3)c3ccccc3C2=O)cc1,x,x,x,110.1*,x,97.2*
O=C(c1ccccc1Br)N1CCC(n2c(=O)[nH]c3ccc(F)cc3c2=O)CC1,x,x,4.0,x,x,x
CCCCC[C@@H](C)N1C[C@@H](COCc2ccccc2)Oc2cc(N3CCC[C@@H]3CO)ccc2S1(=O)=O,x,x,x,34.6*,x,7.9
CCOc1ccc(N/C=C/C(=O)c2ccc(C)cc2)c([N+](=O)[O-])c1,-4.6,x,x,9.3,1.1,x
COc1ccc2nc(NC(=O)CCN3C(=S)NC(C)(C)CC3C)sc2c1 (centres undefined),7.0,6.3,-7.4,36.2*,0.4,-24.9
Cc1cc(C(=O)N/N=C2\CC(=O)c3ccccc32)c(C)n1-c1ccccc1,x,x,x,30.0*,x,-5.2
O=C(CCCS(=O)(=O)c1ccc(F)cc1)Nc1cccc(Cl)c1Cl,x,x,-9.0,x,x,x
CCCCN1C[C@@H](COCc2ccccc2)Oc2cccc(F)c2S1(=O)=O,x,x,x,13.9,x,x
CCOc1ccc2c(c1)C(C)=CC(C)(C)N2,x,x,18.9,39.6*,x,-104.6
CCOc1ccc(-c2ccc(C)c(NC(=O)c3sc(C)nc3C)c2)nn1,x,x,-7.0,x,x,x
COc1cc(NCc2ccccc2O)c2ncccc2c1,3.6,-5.0,-0.8,8.8,-6.3,x
Nc1ccc(N=Nc2ccc(O)cc2)c(N)n1,x,x,20.2,38.4*,x,7.0

# Screening results (PubChem)
